The source of these data is PubChem BioAssay (NCATS).

Test [1] is described as follows: HPAF-II Cancer Cell Toxicity qHTS against the NCATS CANVASS Library (AID 1347346). Also: nearly all actives have a fitted effect of over 55% in size. Also: potency is read from the fitted curve at half-maximal effect. An outline of the steps:
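HPAF-II cells were seeded at 1000 cells/well, allowed to settle for 4 h at 37 degrees C, then exposed to compounds in an 11-point series for 72 h. Viability was read by CellTiter-Glo luminescence.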
For orientation: In qHTS, concentration-response curves come from the screen itself.

Test [2] is described as follows: HPAF-II 24hr Apoptosis Induction qHTS against the NCATS CANVASS Library (AID 1347356). The essentials: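 HPAF-II cells (500/well) in DMEM + 10% FBS were treated with an 11-point compound series for 24 hours at 37 degrees C. Caspase-3/7 activity was then read by Caspase-Glo DEVD luminescence after 15 min.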
Test [3] in a line: HEK293 18hr Apoptosis Induction qHTS against the NCATS CANVASS Library (AID 1347357). The essentials:
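HEK293 cells (500/well, DMEM + 10% FBS) treated with an 11-point series for 18 h at 37 degrees C. Caspase-3/7 activity read by Caspase-Glo luminescence after 15 min at room temperature.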

A short description of test [4]: HPAF-II 12hr Apoptosis Induction qHTS against the NCATS CANVASS Library (AID 1347358). The essentials:
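HPAF-II cells (500/well, DMEM + 10% FBS) were exposed to compounds for 12 hours at 37 degrees C. Caspase-3/7 activity was then read by Caspase-Glo 3/7 luminescence after 15 min at room temperature.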

Test [5] is described as follows: HPAF-II 18hr Apoptosis Induction qHTS against the NCATS CANVASS Library (AID 1347360). An outline of the steps:
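HPAF-II cells at 500/well were exposed for 18 h at 37 C to an 11-point compound series. Caspase-3/7 activity was read by Caspase-Glo luminescence after 15 min at RT.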

The nature of test [6]: HEK293 12hr Apoptosis Induction qHTS against the NCATS CANVASS Library (AID 1347361). An outline of the steps: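 HEK293 cells (500/well) were exposed to an 11-point qHTS concentration series for 12 hours at 37 degrees C. Caspase-3/7 activity was then read by DEVD-substrate luciferase luminescence after 15 min at room temperature.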
Test [7] concerns NAD(P)H diaphorase (Clostridium kluyveri). Description: Diaphorse counterscreen qHTS: Assay Interference Panel against the NCATS CANVASS Library (AID 1347362). An outline of the steps:
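Clostridium kluyveri diaphorase in PBS with 0.01% Tween-20 was preincubated 15 min at room temperature in the dark with compounds (11-point series). Resorufin fluorescence (ex 525/20, em 598/25) was read 5 min after adding resazurin/NADH.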
(In general: The purpose of a counterscreen is to sort out artefacts and off-target activity.)

The target in test [8] is Luciferin 4-monooxygenase (Photinus pyralis) (UniProt P08659). Briefly: Firefly luciferase counterscreen qHTS: Assay Interference Panel against the NCATS CANVASS Library (AID 1347363). Also: series mostly up to about 57 µM. The essentials:
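Purified P. pyralis luciferase was added to compounds (11-point series) preincubated 15 min at room temperature with substrate containing 0.013 mM D-luciferin and 0.013 mM ATP; luminescence was read after 5 min.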

Test [9] can be described thus: MCF7 Cancer Cell Toxicity qHTS against the NCATS CANVASS Library (AID 1347369). An outline of the steps:
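MCF7 cells (500/well) were exposed 72 h at 37 °C to compounds in an 11-point series. Viability was read as ATP content by CellTiterGlo luminescence.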

A short description of test [10]: qHTS for ATAD5 Antagonist screened against the NCATS CANVASS Library (AID 1347370). Also: nearly all actives have a fitted effect of over 65% in size. Also: potency is read from the fitted curve at half-maximal effect. An outline of the steps:
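HEK293T cells with a stably integrated ATAD5-controlled luciferase reporter were exposed to compounds (11-pt) alongside 10 uM 5-fluorouridine as ATAD5 stabilizer for 16hr at 37C. Viability was read by CellTiter-Fluor fluorescence, then ATAD5 by luminescence.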

The nature of test [11]: J3T Cancer Cell Toxicity qHTS against the NCATS CANVASS Library (AID 1347371).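 Also: J3T is a canine glioma cancer cell line seeded at 500 cells per well; series mostly up to about 46 µM.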 The essentials:
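J3T dog glioma cells (500 cells/well) were exposed to compounds in an 11-point series for 72 hr at 37C, 5% CO2. Cytotoxicity was read as ATP content by CellTiterGlo luminescence.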

Test [12] concerns the target Nuclear receptor subfamily 1 group I member 3 (Homo sapiens) (UniProt Q14994). Description: qHTS for Constitutive Androstane Receptor (CAR) Antagonist screened against the NCATS CANVASS Library (AID 1347372).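 Also: cells stimulated with 50 nM CITCO agonist so inhibition reflects antagonism; series mostly up to about 46 µM.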 The essentials: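 HepG2 cells stably carrying hCAR and a CYP2B6-2.2kb luciferase reporter were exposed to compounds plus 50 nM CITCO for 24hr at 37C. CAR activity was read by ONE-Glo luminescence, with viability measured first by CellTiter-Fluor.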

The target is the same in test [13]. Briefly: qHTS for Constitutive Androstane Receptor (CAR) Agonist screened against the NCATS CANVASS Library (AID 1347373).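 Also: every well also contained 1.5 µM PK11195 alongside the test compound.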 An outline of the steps: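 HepG2 cells stably expressing hCAR and a CYP2B6-2.2kb luciferase reporter were treated for 24hr at 37C with compounds (11-point qHTS) in the presence of 1.5uM PK11195. Reporter activation was read by ONE-Glo luminescence.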

Test [14] can be described thus: qHTS for Hypoxia signaling pathway (HIF-1) agonists against the NCATS CANVASS Library (AID 1347375). An outline of the steps:
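HRE-bla ME-180 cells (beta-lactamase reporter under hypoxia responsive element) in 0.5% dialyzed FBS medium, 5 h at 37C, then compound 17 h, 11-point qHTS series. CCF4-AM FRET substrate 2 h RT; 460/530 nm emission read.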

Test [15] is described as follows: 10-beta competent E. coli microbial cell viability qHTS against the NCATS CANVASS Library (AID 1347376). Also: series mostly up to about 46 µM. The essentials:
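10-beta competent E. coli (0.9 OD culture diluted to 0.2 OD) exposed to compounds in an 11-point qHTS series, incubated overnight at 37C, 5% CO2. Viability read as ATP by BacTiter-Glo luminescence after 20 min at room temperature.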

The nature of test [16]: Cytotoxicity qHTS for assessment of Hepg2 cells membrane integrity screened against the NCATS CANVASS Library (AID 1347387). An outline of the steps:
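HepG2 cells (2000/well) attached overnight at 37C, then received compounds in an 11-point series at 0.59 nM - 46 uM final for 5 hr. LDH release was detected fluorometrically (ex 560/em 590 nm) with CytoTox-ONE reagent after 10 min at room temperature.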

Test [17] is described as follows: qHTS for Activators of p53 Stress Response Pathway screened against the NCATS CANVASS Library (AID 1347388). The essentials: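 p53RE-bla HCT-116 cells (4000/well) were plated 5 h at 37C, exposed to compounds for 16 h at 37C over an 11-point concentration series, then loaded with CCF4 for 2 h at room temperature; 460/530 nm emission ratio read.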
Test [18] in a line: qHTS for activators of dead-cell proteases activity screened against the NCATS CANVASS Library (AID 1347392).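 Also: luminescence from protease leaking out of membrane-damaged cells cleaving impermeant substrate; rising signal means more cytotoxicity.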 The essentials:
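HepG2 cells (2000/well) attached 18 h at 37C, then exposed 5 h to compounds (11-point qHTS). Dead-cell protease activity read as luminescence from cell-impermeant AAF-aminoluciferin substrate after 15 min at room temperature.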

Test [19] can be described thus: Viability qHTS for inhibitors of the SERCaMP assay screened against the NCATS CANVASS Library (AID 1347400). Also: series mostly up to about 92 µM; nearly all actives have a fitted effect of over 70% in size. An outline of the steps:
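SH-SY5Y-GLuc SERCaMP MJH297-derived cells (1000 cells/well) were pre-incubated 4 h at 37C, then exposed to compounds for 48 h. Viability was read as CellTiter-Glo luminescence; bortezomib served as positive control.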

Results filed as inconclusive are left out. Active and inactive are the calls of the source. Calls follow the shape of the dose curve; as a rule, active = well fitted curve in the direction sought with a large enough effect; inconclusive = small, poorly fitted or top-dose-only effect, or another doubt; inactive = no such curve, though single readings can be large; an effect the other way counts as inactive or inconclusive.

Nuclear receptor subfamily 1 group I member 3 (Homo sapiens), sequence (Q14994 whole entry, looked up): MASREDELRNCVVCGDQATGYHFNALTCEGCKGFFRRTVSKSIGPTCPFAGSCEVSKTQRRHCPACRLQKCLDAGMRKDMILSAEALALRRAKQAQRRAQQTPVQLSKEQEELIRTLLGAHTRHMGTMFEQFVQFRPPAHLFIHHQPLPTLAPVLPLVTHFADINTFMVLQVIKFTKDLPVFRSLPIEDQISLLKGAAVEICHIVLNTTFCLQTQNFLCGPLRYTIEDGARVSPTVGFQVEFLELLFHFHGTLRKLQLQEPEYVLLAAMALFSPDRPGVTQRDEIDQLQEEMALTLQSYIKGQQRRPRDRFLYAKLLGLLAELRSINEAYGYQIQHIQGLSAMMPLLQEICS
Luciferin 4-monooxygenase (Photinus pyralis), sequence (P08659 whole entry, looked up): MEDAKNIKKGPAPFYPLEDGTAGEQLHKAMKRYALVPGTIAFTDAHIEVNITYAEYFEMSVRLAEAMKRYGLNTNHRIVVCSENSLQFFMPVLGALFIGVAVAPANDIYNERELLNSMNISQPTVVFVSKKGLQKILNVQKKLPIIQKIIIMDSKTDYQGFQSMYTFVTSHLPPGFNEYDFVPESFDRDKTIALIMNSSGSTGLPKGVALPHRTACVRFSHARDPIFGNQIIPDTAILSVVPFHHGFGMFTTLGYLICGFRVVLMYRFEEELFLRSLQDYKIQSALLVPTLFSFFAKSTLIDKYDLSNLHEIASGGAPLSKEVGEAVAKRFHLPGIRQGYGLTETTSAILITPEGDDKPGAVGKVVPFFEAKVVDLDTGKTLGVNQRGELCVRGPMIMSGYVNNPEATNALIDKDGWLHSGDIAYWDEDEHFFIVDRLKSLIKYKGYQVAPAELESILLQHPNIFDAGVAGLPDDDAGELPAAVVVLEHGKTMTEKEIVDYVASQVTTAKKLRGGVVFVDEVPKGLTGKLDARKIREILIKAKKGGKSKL

As for `C/C=C(/CO)C(=O)O[C@@H]1[C@H](O)[C@@H](C(=O)OC)O[C@@H]2C[C@H]3OC(n4cnc5c(N)ncnc54)[C@H](OC)[C@H]3O[C@@]12O` (stereo not given in full), the Potency result in test [1], in [3], in test [4], in test [5], in [7] and in test [8] was “inactive” each time. Besides, the Potency entry in [9], in test [10], in [11], in [12], in [13] and in test [17] was “inactive” throughout. The Potency entry in test [18] and in [19] was “inactive” in each case. In addition, the molecule was called inactive in [2], in [6], in test [14], in [15] and in [16].

As for `CC(=O)N[C@H](C)c1nc(/C=C/C=C/C(=O)CC2CC(=O)CC[C@]2(C)O)cs1` (stereo not given in full), the Potency result in [1], in [3], in [4], in [5], in test [7] and in test [8] was “inactive” in each case. In addition, the Potency entry in [9], in [10], in test [11], in test [12], in test [13] and in [17] was “inactive” in each case. Further, the Potency result in test [18] and in [19] was “inactive” each time. Also, the result in test [2], in test [6], in test [14], in test [15] and in test [16] was inactive.

For the molecule `C[C@@]12C[C@@H](C[C@@H]3C(=O)O[C@@H](c4ccoc4)[C@H](OC(=O)c4ccccc4)[C@@H]31)OC2=O`, the Potency entry in test [1], in [3], in test [4], in test [5], in test [7] and in test [8] was “inactive” in each case. Besides, the Potency entry in test [9], in [10], in test [11], in test [12], in test [13] and in test [17] was “inactive” each time. For the same molecule, the Potency entry in test [18] and in test [19] was “inactive” throughout. Moreover, the outcome in [2], in test [6], in test [14], in test [15] and in test [16] was inactive.

In the case of `COC(=O)c1cccc2oc(-c3cccc4oc(-c5c(C)cccc5O)nc34)nc12`, the Potency is 2.66 µM (active) in test [1] and 8.31 µM (active) in [10]. Further, the outcome in [2], in test [6], in test [14], in test [15] and in [16] was inactive. Moreover, the Potency entry in test [3], in [4], in test [5], in [7], in test [8] and in [9] was “inactive” throughout. For the same molecule, the Potency entry in test [11], in [12], in test [17], in [18] and in [19] was “inactive” each time.

In the case of `COc1c(O)cc(O)c2c(=O)cc(-c3ccccc3)oc12`, the Potency result in test [1], in [3], in test [4], in [5], in test [7] and in test [8] was “inactive” each time. Moreover, the Potency result in [9], in [10], in test [11], in test [12], in [13] and in test [18] was “inactive” each time. Besides, the Potency result in test [19] was “inactive”. The call in test [2], in test [6], in [14], in test [15] and in test [16] was inactive.

With `COc1ccc(-c2oc3cc(OC)cc(OC)c3c(=O)c2O)cc1`, the Potency entry in test [1], in [3], in [4], in test [5], in [7] and in [8] was “inactive” in each case. Moreover, the Potency result in test [9], in test [11], in [12], in [13], in test [17] and in test [18] was “inactive” each time. For the same molecule, the result in [2], in [6], in [14], in [15] and in test [16] was inactive.
